Source: the supplement of paper PMC3342239

Test system: Saccharomyces cerevisiae
Assay: fraction of cells in G1 phase (DNA content, flow cytometry); higher = more cells with unreplicated DNA (G1 delay)
Conditions: temperature: 30 C; YPD; JTY2953 pdr5 snq2 (sensitized); drug added to: cultures diluted from stationary phase; 6-7 h
Outline: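 For the G1 fraction, the Dean-Jett-Fox G1 peak area was divided by the sum of the G1 and G2/M areas. S. cerevisiae in YPD at 30°C received library drugs and was fixed 6–7 h later for sensitized JTY2953 (diluted 1∶200 from overnight, final 20 µg/ml), 6 h later for dividing JTY2953, or 4.33 h later for BY4741. Fixed cells were stained with SYTOX Green and 10,000 events recorded by flow cytometry.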

| SMILES | fraction of cells in G1 phase |
| --- | --- |
| O=C(O[C@@H]1C[C@@H]2C[C@H]3C[C@H](C1)N2CC3=O)c1c[nH]c2ccccc12 [Dolasetron] (61.6555 µM) | 0.494 |
| O=P(O)(O)C(O)(Cn1ccnc1)P(=O)(O)O [Zoledronic acid] (73.5045 µM) | 0.486 |
| COc1cc(NC(C)CCCN)c2ncccc2c1 (configuration not stated) [Primaquine phosphate] (77.1146 µM) | 0.461 |
| Nc1ccn([C@@H]2O[C@H](CO)[C@@H](O)[C@@H]2O)c(=O)n1 [Cytarabine] (82.2297 µM) | 0.477 |
| COc1cc(Cc2cnc(N)nc2N)cc(OC)c1OC [Trimethoprim] (68.8884 µM) | 0.486 |
| C[C@@](Cc1ccc(O)c(O)c1)(NN)C(=O)O [Carbidopa] (88.404 µM) | 0.482 |
| CN[C@@H]1[C@@H](O[C@H]2O[C@H](CO)[C@@H](N)[C@H](O)[C@H]2O)OC2C[C@@H](N)[C@@H](O[C@H]3[C@H](O)[C@@H](O)[C@H](N)C[C@@H]3N)OC2[C@@H]1O (some centres not stated) [Apramycin] (37.0653 µM) | 0.449 |
| Oc1ncnc2[nH]ncc12 [Allopurinol] (146.936 µM) | 0.483 |
| CC(C(=O)O)c1ccc(-c2ccccc2)c(F)c1 (configuration not stated) [Flurbiprofen] (81.8773 µM) | 0.524 |
| O=C(O)c1cc(-c2ccc(F)cc2F)ccc1O [Diflunisal] (79.9349 µM) | 0.512 |
| CCCCC1C(=O)N(c2ccccc2)N(c2ccccc2)C1=O [Phenylbutazone] (64.8543 µM) | 0.499 |
| COc1cc(NS(=O)(=O)c2ccc(N)cc2)nc(OC)n1 [Sulfadimethoxine] (64.4467 µM) | 0.48 |
